Bioassay records (PubChem BioAssay)
Most compounds without a hit are left out; they make up all but 2.4% or so of the library.
Bim-Mcl-1: human Bim-Mcl-1 interaction inhibition. Q07820. Bead-based flow cytometry, Bim peptide-Mcl-1 binding. inhibition, % at 10 µM. 190,000 tested, 0.1% active. AID 1009; in the data active = inhibition above about 40%;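 also: 0% = no compound tracer wells and 100% = peptide blocker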
Target sequence (Q07820 whole entry, looked up): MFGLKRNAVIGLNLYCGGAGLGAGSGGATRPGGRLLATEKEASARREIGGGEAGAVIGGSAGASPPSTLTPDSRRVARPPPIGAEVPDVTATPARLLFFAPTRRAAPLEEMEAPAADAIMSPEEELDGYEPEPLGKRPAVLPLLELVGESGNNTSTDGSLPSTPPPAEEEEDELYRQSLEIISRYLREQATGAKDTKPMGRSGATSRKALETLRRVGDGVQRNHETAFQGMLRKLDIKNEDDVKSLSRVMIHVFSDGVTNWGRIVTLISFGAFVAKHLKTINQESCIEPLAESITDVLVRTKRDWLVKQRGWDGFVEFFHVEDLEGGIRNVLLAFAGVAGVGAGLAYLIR
zVAD death inh: L929 zVAD cell death inhibition; L929 zVAD necroptosis rescue, ATP luminescence, 24 h; with zVAD 60 µM; viability rescue, % at 10 µM; 220,000 tested, 0.38% active;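 active = activation, scaled between plate controls, above about 75%, limit read from the data; inactive = activation under that limit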;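 also: 0% = zVAD with DMSO and 100% = DMSO alone without zVAD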
Mcl1-Noxa inh: Mcl-1/Noxa interaction inhibition. Q07820. TR-FRET Mcl-1/Noxa peptide binding, 2 h. inhibition, % at 21.7 µM. 220,000 tested, 1.5% active. AID 1022;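 active = compounds that cut the protein-peptide binding signal by more than 50% relative to plate controls in a single-dose test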;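 also: His-tagged Mcl-1 with rhodamine Noxa BH3 peptide and terbium anti-His antibody; 0% = Mcl-1 plus Noxa peptide wells and 100% = peptide-only wells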
TNF necrop inh: TNF-alpha cell death inhibition in Jurkat FADD-/- cells. Jurkat FADD-/- TNF necroptosis rescue, ATP luminescence, 24 h; 0 = TNF only, 100 = no-TNF cells. activation (protection from cell death), % at 10 µM. 220,000 tested, 0.068% active;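 active = activation, meaning protection from cell death, of at least 50% relative to plate controls; inactive = activation below 50%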;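 also: necroptosis triggered by 40 ng/mL TNF-alpha added together with compound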
MCL1-BIM inh: MCL1-BIM-BH3 interaction inhibition (human) | Q07820 | GST-MCL1 / FITC-Bim-BH3 fluorescence polarization | inhibition, % at 10.9 µM | 320,000 tested, 0.68% active | AID 2057;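 active = inhibition above the mean inhibition of all tested compounds plus 3 SD, set per campaign, cut at about 40% in these data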;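 also: 0% = DMSO wells and 100% = unlabeled Bim-BH3 peptide control; higher means more loss of mP so more displacement of Bim peptide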
Mcl1-Bid inh: Mcl-1/Bid interaction inhibition; TR-FRET Mcl-1/Bid-Dy647 peptide binding, 1536-well; AID 1021; 220,000 tested, 0.97% active; inhibition, % at 21.7 µM;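 active = compounds that cut the binding signal by more than half at the single screening dose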;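 also: His-tagged Mcl-1 with europium anti-His antibody binding Bid BH3 peptide; 0% = Mcl-1 plus peptide wells and 100% = peptide-only wells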
Starred values were filed as active, the others as inactive; / = no result given.

SMILES	Bim-Mcl-1	zVAD death inh	Mcl1-Noxa inh	TNF necrop inh	MCL1-BIM inh	Mcl1-Bid inh
COCCN1C(=O)/C(=C/c2ccc(OCc3ccc(C(=O)O)cc3)c(OC)c2)SC1=Nc1ccccc1	-1.0	-0.9	63.8*	-1.5	15.7	-57.4
CN(C)c1ccc(NC(=O)/C=C/c2ccccc2Cl)cc1	-3.0	9.1	76.8*	2.1	13.6	-17.5
Cn1c(O)c(N=NC(=O)c2cc(-c3cccs3)nc3ccccc23)c2ccccc21	-2.0	1.6	11.2	0.0	3.4	7.1
CC1CCCCC12NC(=O)N(CC(=O)c1ccc3c(c1)OCO3)C2=O (stereo not drawn)	/	/	/	/	1.6	/
O=C(N/N=C/c1ccc([N+](=O)[O-])o1)c1cc2c(ccc3ccccc32)o1	3.0	13.9	38.3	-3.1	/	87.6*
COc1ccc2c(c1)S/C(=C\C(=O)c1ccncc1)N2C	7.0	-0.3	65.9*	-13.2	10.5	-39.3
COc1ccc(CCNC(=O)Nc2ccccc2[N+](=O)[O-])cc1	-3.0	-0.8	0.6	1.3	1.9	-0.7
CC(O)CNC(=O)C1CCN(Cc2ccc(OCc3ccccc3)cc2)CC1 (stereo not drawn)	-6.0	-0.3	30.5	-0.2	0.4	63.1*
O=C1C=C(O)c2cccc(O)c2C1=O	/	0.5	60.3*	-5.4	12.5	-77.7
NC(=O)N=Nc1c(O)[nH]c2ccc([N+](=O)[O-])cc12	/	-0.1	10.7	2.6	2.5	-8.6
CCN(CC)c1ccc(NC(=O)C2CC3CCC2C3)cc1 (stereo not drawn)	0.0	35.8	67.0*	5.3	6.8	9.4
CC(C)c1ccc(NS(=O)(=O)c2ccc3[nH]cc(C(=O)N4CCC(C(N)=O)CC4)c(=O)c3c2)cc1	-3.0	0.2	6.2	-2.2	5.1	58.6*
Cc1ccc(C(=O)Nc2ccc(C(=O)O)cc2NC(=O)c2ccc(C)cc2)cc1	/	/	/	/	3.5	/
Cc1ccc(/C=N/NC(=O)c2cc3c(ccc4ccccc43)o2)cc1[N+](=O)[O-]	0.0	1.0	25.6	-0.8	-3.5	75.7*
CN(CC(=O)Nc1ccccc1Cl)C(=O)c1ccc(-c2cccc(C(F)(F)F)c2)o1	/	/	/	/	-0.5	/
N#Cc1ccccc1Cn1c(-c2cscn2)nc2ccccc21	1.0	-0.6	5.9	-1.6	7.7	79.2*
COc1cc(/C=C2/SC(=O)NC2=O)ccc1Oc1ccc([N+](=O)[O-])cc1[N+](=O)[O-]	/	0.1	89.7*	4.8	10.4	-107.3
CNc1nc(SC)n(C)c(=O)c1N=O	/	0.2	5.4	2.1	5.3	-27.4
Oc1nc(Nc2ccc(F)cc2)sc1/C=C1\C=Nc2ccccc21	/	24.6	102.2*	1.1	-10.9	31.9
O=S(=O)([N-]c1nc2ccccc2nc1-n1cc[n+](Cc2ccccc2)c1)c1ccc(Cl)cc1	/	-0.1	-123.2	1.2	7.7	-77.6
CC1CCCN(C(=S)Nc2ccc3nc4n(c(=O)c3c2)CCCCC4)C1 (stereo not drawn)	-3.0	/	4.7	0.8	8.7	97.2*
C[C@@H]1O[C@@H](Oc2c(-c3cc(O)c(O)c(O)c3)oc3cc(O)cc(O)c3c2=O)[C@H](O)[C@H](O)[C@H]1O	0.0	1.9	54.3*	0.7	23.7	-20.1
NC(=NC(=O)c1ccc(Cl)cc1)N1N=CCC1c1ccccc1 (stereo not drawn)	0.0	1.2	10.7	0.2	-7.5	-3.6
CCOC(=O)c1ccc(NS(=O)(=O)N2CCCCCC2)cc1	0.0	1.5	13.6	3.1	3.0	78.3*
CNC(=O)C(=O)NCCN1CCN(C(=O)c2ccc([N+](=O)[O-])cc2)CC1	1.0	3.6	-11.7	0.2	-4.3	90.8*
SMILES	Bim-Mcl-1	zVAD death inh	Mcl1-Noxa inh	TNF necrop inh	MCL1-BIM inh	Mcl1-Bid inh
CCCONC(=O)Nc1ccccc1[N+](=O)[O-]	-4.0	1.2	-8.6	-0.5	0.5	65.8*
CCOC(=O)c1c(NC(N)=O)sc(C)c1C	-1.0	1.0	-4.2	-0.6	-4.6	-67.0
CCOC(=O)c1sc(NC(=O)CSc2nc(C)cc(C)c2C#N)c(C#N)c1C	0.0	-0.3	-60.0	-1.3	0.9	65.9*
O=C(N/N=C/c1ccc([N+](=O)[O-])o1)c1cc2ccccc2o1	/	7.5	6.0	-7.9	15.7	-34.8
Oc1ccc(/C=N/Nc2ccnc3cc(Cl)ccc23)c(O)c1	/	1.7	88.0*	-16.7	15.7	56.7*
CN1CCN(CC(=O)NC2CCCCC2)CC1	-1.0	1.2	12.2	-0.1	0.5	53.7*
O=C(Nc1nc2c(s1)CN(Cc1ccccc1)CC2)c1cccc(S(=O)(=O)N2CCc3ccccc32)c1	0.0	0.7	-25.8	-0.2	61.0*	-68.4
COCCCN(C(=O)Cc1csc(-c2cccc(Cl)c2)n1)c1c(N)n(Cc2ccccc2)c(=O)[nH]c1=O	/	/	/	/	8.9	/
CCNc1nc(NCc2ccccc2)nc(SCC(=O)Nc2ccccc2)n1	-5.0	0.7	9.6	1.8	-2.2	53.1*
CCc1cc2c(-c3ccccc3)cc(=O)oc2cc1OCC(=O)NCC1CCC(C(=O)O)CC1 (stereo not drawn)	/	/	/	/	2.8	/
COc1cc(/C=C2\S/C(=N/S(=O)(=O)Cc3ccccc3)NC2=O)c([N+](=O)[O-])cc1OC	/	2.1	11.2	4.3	23.0	6.1
Cc1cccc(-n2ccnc2SCC(=O)c2c(N)n(C3CC3)c(=O)[nH]c2=O)c1C	/	/	/	/	-13.6	/
CCOC(=O)c1ccc(NC(=O)N2CCCCCC2)cc1	/	/	/	/	1.3	/
CCCC(NC(=O)CCl)c1ccccc1 (stereo not drawn)	-4.0	7.8	7.9	0.2	18.2	1.7
COc1ccc(NC(=O)CCNC(=O)Cn2ccc3ccccc3c2=O)cc1Cl	/	/	/	/	2.1	/
O=C(CSc1nc2cc(Cl)c(Cl)cc2[nH]1)c1ccc2c(c1)OCO2	/	0.9	57.1*	-0.4	-12.4	16.3
Oc1nc(Nc2cccc(Cl)c2)sc1/C=C1\C=Nc2ccccc21	-2.0	6.2	36.0	-0.4	3.5	-20.5
CC(C)(C)CC(=O)O/N=C(\N)c1ccncc1	-5.0	-0.1	4.7	-0.5	-1.2	82.0*
NNc1ccc(Cc2ccc(Cl)cc2Cl)nn1	-1.0	55.8	8.3	-1.4	7.6	-30.8
CCOCCCNC(=O)Cn1cnc2c(cnn2-c2ccc(C)c(C)c2)c1=O	/	/	/	/	2.9	/
O=C(c1ccccc1F)N1CCN(Cc2ccccc2F)CC1	-3.0	1.6	30.5	0.2	6.9	59.4*
Cc1ccc(S(=O)(=O)/N=C2/C=C(C3C(=O)CC(C)(C)CC3=O)C(=O)c3ccccc32)cc1	4.0	-0.7	79.8*	-3.2	-9.2	25.6
O=C(COC(=O)c1ccccc1C(=O)N1CCN(c2ccccc2)CC1)Nc1ccc(F)cc1	-4.0	-0.9	2.3	1.5	48.6*	-16.7
